Data on 14 compounds can be found in PubChem BioAssay (NCI).

Compounds without any hit were thinned out: in the full panel of roughly 83,000, 20% have a hit.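 Assay: single dose, 48 h. Readout: percent growth (0 = no net growth; negative = cell death). Active: <10.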 A number with no mark means an inactive call. Activity calls are given as the source filed them.

The first assay deals with MDA-MB-435 melanoma. Description: NCI-60 one-dose screen, 48 h (100 = growth as untreated, 0 = no growth, -100 = all killed). The settings on record: 10 µM unless noted.
With `COc1ccc(/C=C(\C#N)n2nnc3cc(Cl)ccc32)cc1`, the growth is -61.6% (active).
Regarding `COc1cc2c(c(OC)c1OC)CCC(c1cccc(C(=O)Nc3cccc(Cl)c3)c1)O2` (centres undefined), the growth is 82.1%.
Take `COc1ccc(Nc2ncc(Br)c(NCCCNC(=O)C3CCCC3)n2)cc1`: the growth is 63%.

The next assay concerns SW-620 colon. The assay is described as above. The settings on record: 10 µM unless noted.
As for `Fc1cc2c(cc1Cl)N(c1ncnc3ccc(-c4ccc5n[nH]nc5c4)cc13)CC2`, the growth is 96.9%.
In the case of `COc1ccc(-c2noc(C(=O)O)c2-c2cc(OC)c(OC)c(OC)c2)cc1`, the growth was 22.4%.
On to `C=C1C(=O)O[C@H]2[C@H]1CC/C(Cn1cc(-c3ccccc3)nn1)=C\CC[C@@]1(C)O[C@@H]21`, for which the growth was -79.1% (active).
As to `O=C(NCCCl)Nc1ncccc1OCc1ccccc1`, the growth was 99%.
Take `COc1ccc(/C=N/C2=C(C#N)C(c3ccccc3)c3ccc4ccccc4c3O2)cc1` (centres undefined): the growth was 24.3%.
As to `CCOC(=O)c1cc(C)n(-c2ccc(C(=O)O)cc2)c1C`, the growth is 64.4%.
As for `COc1cc(NS(=O)(=O)c2ccc(-c3cnc(C4CC4)o3)cc2)ccc1F`, the growth is 18%.
Consider `CC(=O)N1N=C(c2ccc(Nc3nc(Nc4ccccc4)nc(Nc4ccccc4)n3)cc2)CC1c1cccc([N+](=O)[O-])c1` (centres undefined), for which the growth was 94.9%.
Take `COc1cc(C2c3cc(OC(C)=O)c(OC)cc3CC3C(=O)OCC32)ccc1OC(C)=O` (centres undefined): the growth was 101%.
Turning to `O=c1c2cccc3c(N4CCCC4)ccc(c32)c2nc3ccccc3n12`, the growth was 59.5%.
For `CCC(C)(C)C(=O)O[C@H]1C[C@@H](C)C=C2C=C[C@H](C)[C@H](CC[C@@H]3CC(SCCN)CC(=O)O3)[C@H]21` (some centres undefined), the growth was 81.8%.
